SKKanGAS inh: SKKanGAS growth inhibition; S. pyogenes SKKanGAS, kanamycin growth, BacTiter-Glo, 6 h; inhibition, % at 7.5 µM; 300,000 tested, 1.3% active; AID 1662;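 active = mean replicate score, as percent of positive control median, at least 50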;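 also: strain carries kanamycin resistance gene driven by streptokinase promoter and grows in 40 µg/ml kanamycin; loss of luminescence reflects streptokinase promoter inhibition or plain growth inhibition; 0% = median of DMSO wells and 100% = positive control at its reference dose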
tim10-1 inh: tim10-1 yeast growth inhibition; S. cerevisiae tim10-1 ts strain growth, BacTiter-Glo, 24 h; inhibition, % at 20 µM; 330,000 tested, 2.2% active; AID 463190;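 active = inhibition of at least 40%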;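 also: mutant grown at 25 °C; 0% = DMSO wells with yeast and 100% = wells holding no yeast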
tim23-1 inh: inhibits growth of tim23-1 mutant yeast | S. cerevisiae tim23-1 growth, BacTiter-Glo luminescence, 24 h | inhibition, % at 20 µM | 330,000 tested, 1.3% active | AID 463212;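 active = growth inhibition of the mutant yeast at or above 50%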;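 also: temperature-sensitive mutant grown at 25 °C; plate controls were DMSO-treated mutant yeast for no effect and medium wells lacking yeast for full effect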
NLRP3 yeast inh: blocks the NALP3 inflammasome reconstituted in yeast. Yeast reconstituted NLRP3/ASC/caspase-1, beta-gal luminescence, 24 h. AID 2825. 330,000 tested, 0.39% active. inhibition, % at 10 µM;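 active = inhibition of 50% or more; inactive = inhibition below 50%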;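 also: plate controls were induced DMSO wells for no effect and uninduced yeast grown without galactose for full effect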
TIM10 inh: growth inhibitors of TIM10 yeast strain | S. cerevisiae TIM10 strain growth, BacTiter-Glo luminescence, 24 h | inhibition, % at 10 µM | 330,000 tested, 1.4% active;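 active = inhibition of 40% or more at the single tested concentration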;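 also: wild-type TIM10 isogenic control strain grown at permissive 25 °C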
Starred values were filed as active, the others as inactive; . = no result given. This is a sample that favours compounds with a hit; in the whole collection about 4.6% have one here.

SMILES | SKKanGAS inh | tim10-1 inh | tim23-1 inh | NLRP3 yeast inh | TIM10 inh
CC(C)(C)/C(COc1ccccc1[N+](=O)[O-])=N/O | 3 | -18 | 10 | 16 | -15
CN(C)/C=C/C(=O)c1ccc(F)cc1F | -6 | -4 | -12 | 19 | -12
O=C(C[C@@H]1C/C=C\CC[C@@H](Cc2ccc(F)cc2)C(=O)OC[C@@H]2CCCN2C1=O)N[C@H](CO)Cc1ccccc1 | . | 24 | 21 | -18 | 8
COc1ccc(-c2nn3c(-c4ccccc4)nnc3s2)cc1 | 9 | 40 | 28 | 39 | 32
CCOc1ccc2nc(SCC(=O)Nc3ccc4[nH]c(=O)[nH]c4c3)[nH]c2c1 | -2 | -4 | -6 | 8 | 6
Cc1ccc(C(=O)NN2CCOCC2)cc1 | -3 | 11 | -7 | -13 | -8
COc1ccccc1C(c1nnnn1CCc1ccccc1)N1CCN(c2ccccc2)CC1 (configuration not stated) | 11 | 33 | 26 | 10 | 30
O=C(CP(=O)(c1ccccc1)c1ccccc1)N/N=C/c1cc(Br)cc(Br)c1O | 102* | 21 | 40 | 10 | 18
CCOC(=O)c1ccc(NC(=O)c2nc[nH]c2C(=O)N[C@H](C)c2ccccc2)cc1 | 78* | 30 | 30 | 17 | 23
CC(C)=CCc1cc2c(=O)c3c(O)c4c(cc3oc2c(O)c1O)OC(C)C4(C)C (configuration not stated) | 103* | 36 | 34 | 6 | -6
O=C(NCc1cccc(Cl)c1)c1cccc(S(=O)(=O)N2CCCC2)c1 | . | 13 | 19 | 5 | 3
Cc1ccc(NC(=S)c2nc3ccccc3[nH]2)c(C)c1 | 82* | 40 | 15 | 31 | 23
NC(=O)c1ccc(NC(=O)Cc2ccc(S(=O)(=O)N3CCCCC3)cc2)cc1 | . | -13 | 3 | 11 | 9
N#Cc1c(Nc2cccc(F)c2)sc2c(O)cc(=O)[nH]c12 | 113* | -6 | 13 | 17 | -6
COc1cc2cc(Oc3ccc4ccc(=O)oc4c3)c(=O)oc2cc1O | 59* | 3 | 15 | 8 | 3
Nn1cnnc1SCC(=O)N1CCc2ccccc2C1 | . | 8 | 10 | 14 | 15
Cc1c(NC(=S)N/N=C\c2ccccc2O)c(=O)n(-c2ccccc2)n1C | -3 | -6 | 10 | 6 | 11
CC1(C)CC(=O)C(C2C3=C(CC(C)(C)CC3=O)Oc3c(Br)cc(Br)cc32)=C(O)C1 (configuration not stated) | 56* | 15 | 4 | 6 | 16
CCCOc1cccc(-c2cc(C(=O)N/N=C/c3ccccn3)c3ccccc3n2)c1 | 92* | 19 | 41 | 15 | 27
CC(NS(=O)(=O)OCC(Cl)(Cl)Cl)c1ccc(C(C)(C)C)cc1 (configuration not stated) | 93* | . | . | . | .
CC(=O)OCC1=C(C(=O)O)N2C(=O)C(NC(=O)CCn3nc(C)c(Cl)c3C)C2SC1 (configuration not stated) | 95* | -7 | 1 | 7 | 1
O=C(CSCc1ccc(Cl)cc1Cl)Nc1nccs1 | -17 | -13 | -4 | 2 | -15
COC(C(=O)Nc1ccnn1C1CCN(C(=O)c2ccc(C)cc2)CC1)c1ccccc1 (configuration not stated) | 4 | -8 | 10 | 9 | 20
CCOC(=O)c1ccc(NC(=O)c2nc[nH]c2C(=O)N[C@@H](CC(C)C)C(=O)OCc2ccccc2)cc1 | 63* | 6 | 6 | 14 | 0
COc1ccc(/C=C2\Sc3ccc(C(=O)NCc4cccnc4)cc3N(C)C2=O)cc1OC | 66* | 6 | 5 | -5 | 21
SMILES | SKKanGAS inh | tim10-1 inh | tim23-1 inh | NLRP3 yeast inh | TIM10 inh
Cc1[nH]c(=O)c(C#N)c(C)c1CCC(=O)NCc1cccc(C(F)(F)F)c1 | -2 | 12 | 3 | 22 | -11
N/C(=N\OC(=O)COc1cc(Cl)c(Cl)cc1Cl)c1ccccn1 | -6 | 35 | 17 | 40 | 28
CCOc1ccc(NC(=O)c2c(NC(=O)CNCCN3CCOCC3)sc3c2CCC3)cc1 | 90* | 23 | 4 | -5 | 11
Cc1nn(C)c(Cl)c1CN1CCN(C2CCCC2)C(CCO)C1 (configuration not stated) | 6 | 6 | 13 | -13 | -30
O=C(Nc1cccc(S(=O)(=O)N2CCCCC2)c1)c1cc(=O)[nH]c2ccccc12 | . | -3 | 2 | 20 | 3
Cc1cc(NC(=O)C(C)SCC(=O)OCc2ccc([N+](=O)[O-])cc2)no1 (configuration not stated) | 0 | 5 | 12 | 6 | -1
COc1ccc(C(=O)Nc2nnc(-c3ccccc3)o2)cc1OC | 50* | 10 | 5 | 15 | 2
O=C(Nc1nnc(-c2cccs2)o1)c1cc(-c2ccccc2)nc2ccccc12 | 92* | 28 | 10 | 11 | 10
CC(=O)NC1=NC(=O)/C(=C/c2cc(C)n(-c3ccc(NC(C)=O)cc3)c2C)S1 | 79* | 12 | 10 | -1 | 12
Cc1ccc(N=Nc2ccc(O)c(P(=O)(c3ccccc3)c3ccccc3)c2)cc1 | 50* | -4 | 3 | 17 | 1
CCN(CC)S(=O)(=O)c1cc(NC(=O)CCn2[nH]c(=O)ccc2=O)ccc1C | . | -8 | 7 | -6 | 1
O=c1cc(-c2ccc(O)c(-c3c(O)cc(O)c4c(=O)cc(-c5ccc(O)cc5)oc34)c2)oc2cc(O)cc(O)c12 | 62* | 2 | 3 | 8 | 1
Oc1ccc(Cl)cc1CNc1cccc2cccnc12 | 57* | 7 | 13 | 32 | 7
Cc1ccc(S(=O)(=O)CCC(=O)OCC(=O)c2cc(C)ccc2C)cc1 | 2 | -2 | 3 | 6 | -2
CC(C)(C)Sc1ccc(/C=N/O)cc1[N+](=O)[O-] | 6 | 20 | 27 | 7 | 2
CCCC(=O)NC(c1cccs1)c1cc([N+](=O)[O-])c2cccnc2c1O (configuration not stated) | 86* | . | . | . | .
COC(=O)c1cn(C(=O)c2ccc(C)cc2)c2ccccc12 | -10 | 24 | 17 | -6 | 31
O=C(N/N=C(\c1ccccc1)c1cccnc1)c1cccc(F)c1 | 95* | 27 | 37 | 45 | 14
Cc1ccc(C(=O)CC(=O)c2ccccc2C)c(O)c1 | 97* | 16 | 49 | 0 | 8
Cc1ccc(NC(=S)NC(=O)c2ccc(-c3ccc(Cl)cc3)o2)c(O)c1 | 68* | 12 | 0 | -11 | 14
Cc1cc(O)c(NC(=S)NC(=O)c2ccc(-c3ccc(Cl)cc3)o2)cc1C | 92* | 7 | 34 | 26 | 12
CCCC(=O)Nc1ccc(NC(=O)c2ccccc2)nc1 | 11 | -5 | 8 | -11 | 4
CN(C)Cc1nc2ccccc2c(=O)n1Cc1nc(-c2cc3ccccc3o2)cs1 | 74* | 15 | 26 | 14 | 9
CCCCc1nc(N2CCN(C(=O)c3ccco3)CC2)c(C#N)c2c1CCCC2 | 97* | 28 | 36 | 11 | 21
CC(=O)Nc1ccc(NC2=C(Cl)C(=O)c3ccccc3C2=O)cc1 | 28 | 26 | 29 | -3 | 33
